Hit rate of the full screen: of about 5,500 compounds, about 2,000 (36%) were called active. Another 18% or so got no clear call; they are omitted. The list shows a part of the results. Values without a mark were called inactive. Cut-off read from the data, not from the text of the source: active = normalized growth mostly below about 0.91 (no sharp cut-off); inconclusive = no clear call, values can overlap the other calls; inactive = mostly above about 0.92.

The assay in a line: chemical genetic growth profiling, strain panel (AID 1159580).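 Note: tested at 20 µM; growth read once vehicle control cultures reached saturation at 30 °C; 1 = growth at the plate median or of vehicle wells; lower values mean less growth of the strain.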 As to conditions: S. cerevisiae deletion strains, growth OD.

Turning to `CCCCCCCCCCCCC/C=C/[C@@H](O)[C@@H](N)CO`, the normalized growth reads like this: (locus YAL013W, strain DEP1, active compounds read low) 0.877 (active); (locus YAL040C, strain CLN3, active compounds read low) 0.984; (locus YCL061C, strain MRC1 (second series), active compounds read low) 0.925 (active); (locus YDR150W, strain NUM1, active compounds read low) 0.848 (active); (locus YDR363W, strain ESC2, active compounds read low) 0.929; (locus YER002W, strain NOP16, active compounds read low) 1.02. The normalized growth is 1.01 (locus YGR078C, strain PAC10, active compounds read low); 0.172 (active) (locus YGR229C, strain SMI1, active compounds read low); 0.644 (active) (locus YJR075W, strain HOC1, active compounds read low); 1.02 (locus YMR307W, strain GAS1, active compounds read low); 0.844 (locus YNL153C, strain GIM3, active compounds read low); 1.19 [resistant] (active) (locus YNL175C, strain NOP13, active compounds read low). Further, the normalized growth by setting is: (locus YNL197C, strain WHI3, active compounds read low) 1.1; (locus YNL224C, strain SQS1, active compounds read low) 1.06; (locus YOR083W, strain WHI5 (second series), active compounds read low) 1.11; (locus YPL055C, strain LGE1, active compounds read low) 0.757 (active); (locus YPL241C, strain CIN2, active compounds read low) 0.926 (active).
